Where a name gives a salt, the structure may show the parent alone. ± gives the standard deviation of the averaged measurements.
Tested on: E. coli TESEC Mtb Alr
Test: growth (OD600 after 10 h); higher = more growth (less inhibition)
Settings: compound 0.1 mM
Description: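 TESEC Mtb Alr E. coli, or the Alr+ wild-type control, in 384-well plates with Prestwick library compounds at 0.1 mM and 1% DMSO, across arabinose induction levels of 1E3 to 1E7 nM. Growth is read as OD600 after 10 h at 37 °C in triplicate biological replicates.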

[1] = arabinose 1000 nM, raw OD600 reference: median of DMSO wells 0.294, cell-free background 0.041
[2] = arabinose 10000 nM, raw OD600 reference: median of DMSO wells 0.264, cell-free background 0.041
[3] = arabinose 100000 nM, raw OD600 reference: median of DMSO wells 0.201, cell-free background 0.041
[4] = arabinose 1000000 nM, raw OD600 reference: median of DMSO wells 0.193, cell-free background 0.041
[5] = arabinose 10000000 nM, raw OD600 reference: median of DMSO wells 0.146, cell-free background 0.041

SMILES | growth [1] | growth [2] | growth [3] | growth [4] | growth [5]
C=C1c2c(Cl)ccc(O)c2C(O)=C2C(=O)[C@]3(O)C(O)=C(C(N)=O)C(=O)[C@@H](N(C)C)[C@@H]3[C@@H](O)[C@H]12.O=C(O)c1cc(S(=O)(=O)O)ccc1O [Meclocycline sulfosalicylate] | 0.0465 ± 0.0035 | 0.04467 ± 0.00042 | 0.047 ± 0.001 | 0.04453 ± 0.00031 | 0.0463 ± 0.0019
CC(CN(C)C)CN1c2ccccc2CCc2ccccc21 (stereo not given) [Trimipramine maleate salt] | 0.204 ± 0.012 | 0.3 ± 0.0057 | 0.184 ± 0.013 | 0.15 ± 0.0042 | 0.156 ± 0.0021
Nc1ccc(S(=O)(=O)Nc2nccs2)cc1 [Sulfathiazole] | 0.275 ± 0.013 | 0.203 ± 0.0029 | 0.202 ± 0.029 | 0.125 ± 0.0031 | 0.142 ± 0.006
COc1cc(C)c(/C=C/C(C)=C/C=C/C(C)=C/C(=O)O)c(C)c1C [Acitretin] | 0.276 ± 0.0084 | 0.127 ± 0.0023 | 0.228 ± 0.03 | 0.06247 ± 0.00031 | 0.162 ± 0.0072
CC(CCc1ccc(O)cc1)NCCc1ccc(O)c(O)c1 (stereo not given) [Dobutamine hydrochloride] | 0.227 ± 0.021 | 0.174 ± 0.0051 | 0.198 ± 0.0044 | 0.116 ± 0.0039 | 0.115 ± 0.0067
CCOC(=O)c1ccc(N)cc1 [Benzocaine] | 0.324 ± 0.02 | 0.263 ± 0.0073 | 0.213 ± 0.011 | 0.182 ± 0.0029 | 0.1551 ± 0.0012
O=C1c2ccccc2C(=O)C1c1ccccc1 [Phenindione] | 0.298 ± 0.0061 | 0.268 ± 0.011 | 0.197 ± 0.03 | 0.166 ± 0.0028 | 0.147 ± 0.004
CSc1ccc2c(c1)C(N1CCN(C)CC1)Cc1ccccc1S2 (stereo not given) [Methiothepin maleate] | 0.0412 ± 0.0021 | 0.0394 ± 0.00042 | 0.04073 ± 0.00025 | 0.03917 ± 5.8e-05 | 0.0411 ± 0.0013

From the supplement of paper PMC9262897, “Low-cost anti-mycobacterial drug discovery using engineered E. coli” (Nature Communications, 2022)
